Laboratory results from PubChem BioAssay (NCI).
This is part of a sample that, as a whole, favours compounds with a hit. Of some 83,000 tested, about 20% had one in any assay.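 Treatment: one concentration, 48 hours, 96-well format. Scoring: percent growth, with anything below 10 considered active.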 The source made the active and inactive calls.

Columns and labels:
Assay in all cases: NCI-60 one-dose screen, 48 h (100 = growth as untreated, 0 = no growth, -100 = all killed)
Conditions in all cases: 10 µM unless noted
[1] = system: HCT-15 colon
[2] = system: HT29 colon
[3] = system: SNB-75 CNS
[4] = system: SNB-19 CNS
[5] = system: U251 CNS
[6] = system: PC-3 prostate
[7] = system: SK-MEL-5 melanoma
[8] = system: UACC-62 melanoma
[9] = system: LOX IMVI melanoma
[10] = system: SK-MEL-28 melanoma
[11] = system: EKVX NSCLC
[12] = system: SN12C renal
[13] = system: UO-31 renal
[14] = system: TK-10 renal
[15] = system: ACHN renal
[16] = system: CAKI-1 renal
[17] = system: A498 renal
[18] = system: CCRF-CEM leukemia
[19] = system: MOLT-4 leukemia
[20] = system: SK-MEL-2 melanoma

Measured: growth

Cc1c2ccncc2c(C)c2c1c1ccccc1n2CCCCCC(=O)O
inactive: [1] 87.1% | [2] 101% | [3] 82.8% | [4] 86.1% | [5] 85.8% | [6] 86.2% | [7] 89.8% | [8] 85.2% | [9] 74.4% | [10] 113% | [11] 90.3% | [12] 94.2% | [13] 56.7% | [14] 128% | [15] 82.9% | [16] 91.1% | [17] 52.8% | [18] 94.1% | [19] 74.8%

COc1cccc(-c2nn(-c3ccccc3)cc2-c2ccnc(-c3cccnc3)c2)c1
inactive: [1] 89.6% | [2] 96.7% | [3] 93% | [4] 97.6% | [5] 104% | [6] 70.6% | [7] 81.2% | [8] 86.6% | [9] 87.4% | [10] 100% | [11] 93.3% | [12] 101% | [13] 62.1% | [14] 104% | [15] 92.6% | [16] 102% | [17] 98.6% | [18] 99% | [19] 88.1%

COC(=O)CNC(=O)c1ccc(NC(=O)c2[nH]c(C)c(Cl)c2Cl)c(O[C@H]2CCNC2)c1
inactive: [1] 107% | [2] 108% | [3] 94.8% | [4] 102% | [5] 101% | [6] 96.8% | [7] 101% | [8] 98.7% | [9] 94.4% | [10] 115% | [20] 108% | [11] 102% | [14] 104% | [15] 106% | [16] 94.9% | [17] 89.9% | [18] 91.9% | [19] 93.5%

CN(C)CCCN(CCC1CCCCC1)CCC1CCCCC1
active: [2] 7.47% | [7] -82.1% | [8] -78.5% | [9] 5.93% | [10] -97.8%
inactive: [1] 15% | [3] 62.2% | [4] 86.7% | [5] 12.3% | [6] 46.9% | [11] 73.2% | [12] 80.4% | [13] 42% | [14] 85.2% | [15] 65.8% | [16] 52.9% | [17] 58.8% | [18] 21.4% | [19] 15.9%

O=C(Nc1ncc(Cc2cc(C(F)(F)F)ccc2Cl)s1)C(=S)N1CCOCC1
inactive: [1] 78.6% | [2] 95.1% | [3] 86.7% | [4] 96.9% | [5] 90.3% | [6] 81.3% | [7] 96.6% | [8] 72.6% | [9] 90.5% | [10] 114% | [11] 83% | [12] 96.2% | [13] 69.5% | [14] 88.5% | [15] 99.4% | [16] 67.1% | [17] 90.3% | [18] 92.3% | [19] 93%

CCCN1C2CCC1/C(=C\c1ccc(OC)cc1)C(=O)/C2=C/c1ccc(OC)cc1
inactive: [1] 71.1% | [2] 58% | [3] 84.9% | [4] 86.7% | [5] 70.3% | [6] 64% | [7] 64.1% | [8] 49.7% | [9] 74.8% | [10] 82.7% | [11] 77.6% | [12] 75% | [13] 56.3% | [14] 85.9% | [15] 81.6% | [16] 74.4% | [17] 80% | [18] 67.4% | [19] 55%

Nc1ncc(-c2ccc3ncnc(N4CCc5cc(F)c(Cl)cc54)c3c2)cn1
inactive: [1] 44.2% | [2] 41.8% | [4] 59.6% | [5] 54.8% | [6] 28.3% | [7] 59.9% | [8] 23.8% | [9] 37.6% | [10] 65.1% | [20] 66.7% | [11] 15.7% | [13] 14.4% | [14] 21.8% | [15] 20.5% | [16] 15.7% | [18] 22% | [19] 17.3%
active: [3] -6.4% | [17] -29.5%

c1ccc2[nH]c(-c3ccc(-c4nccc5c4[nH]c4ccccc45)cc3)nc2c1
active: [2] 4.38% | [8] -24%
inactive: [1] 38.7% | [3] 64.9% | [4] 55.1% | [5] 24.2% | [6] 85.7% | [7] 62.6% | [9] 10.8% | [10] 61.3% | [11] 81.2% | [12] 60.9% | [13] 89.2% | [14] 73.5% | [15] 71.7% | [16] 81.9% | [17] 68.7% | [18] 11.1% | [19] 77.1%

CC(C)=CCC[C@](C)(O)C1CC[C@]2(C)[C@@H]1CC[C@@H]1[C@@]3(C)CC/C(=N\OCCC#N)C(C)(C)[C@@H]3CC[C@]12C (stereo not given in full)
inactive: [1] 83.4% | [2] 65.1% | [3] 77.8% | [4] 92.4% | [5] 90.3% | [6] 62.3% | [7] 85.8% | [8] 68.9% | [9] 89.2% | [10] 94.1% | [11] 72.4% | [12] 80% | [13] 60.5% | [14] 105% | [15] 90.3% | [16] 77.5% | [17] 72.8% | [18] 75.8% | [19] 77.5%

Cc1oc2ccc(O)c(CN3CCCCCC3)c2c1C(=O)Nc1ccc(C(F)(F)F)cc1
inactive: [1] 45.1% | [2] 80.5% | [3] 50.6% | [4] 69.9% | [5] 55.1% | [6] 45.7% | [7] 70% | [8] 67.3% | [9] 39.2% | [10] 76.9% | [11] 64.1% | [12] 66.7% | [13] 40.7% | [14] 81.1% | [15] 68.5% | [16] 50.5% | [17] 50.5% | [18] 65.2% | [19] 64.3%

CN1CCN(Cn2nc(-c3cc(Cl)cc(Cl)c3Cl)oc2=S)CC1
inactive: [1] 99.5% | [2] 102% | [3] 80.9% | [4] 95.4% | [5] 97.5% | [6] 92.1% | [7] 101% | [8] 99.7% | [9] 93.8% | [10] 110% | [11] 102% | [12] 93.9% | [13] 138% | [14] 110% | [15] 98.1% | [16] 59.5% | [17] 95% | [18] 272% | [19] 122%

CC(=O)Cc1nsc(NC(=O)c2cc(-c3cc(Cl)ccc3Cl)oc2C)n1
inactive: [1] 103% | [2] 107% | [3] 94.7% | [4] 102% | [5] 97.4% | [6] 96.8% | [7] 99.1% | [8] 95% | [9] 96.3% | [10] 108% | [20] 101% | [11] 98.4% | [13] 107% | [14] 151% | [15] 106% | [16] 98.9% | [17] 105% | [18] 108% | [19] 101%

O=C1C(c2c(O)[nH]c3ncccc23)=Nc2ccccc21
inactive: [1] 77.9% | [2] 93.8% | [3] 68.1% | [4] 96.4% | [5] 88.2% | [6] 73% | [7] 75.4% | [8] 79.6% | [9] 76.3% | [10] 123% | [11] 30.6% | [12] 90.6% | [13] 46.2% | [14] 56.4% | [15] 51.5% | [16] 53.7% | [17] 117% | [18] 88.4% | [19] 85.4%

CCN1CCN(c2nc(NNC(=O)c3ccc(OC)cc3)nc(N3CCN(C(c4ccccc4)c4ccccc4)CC3)n2)CC1
inactive: [1] 22.2% | [2] 15.6% | [3] 45.9% | [4] 78.3% | [5] 39.5% | [6] 30.2% | [8] 68.3% | [10] 64.1% | [11] 82.6% | [12] 45.7% | [13] 61.2% | [14] 49.5% | [15] 34% | [16] 24% | [17] 60.1% | [18] 43.8%
active: [7] -74.4% | [9] 1.43%

O=c1ccc2c(ccc3ncccc32)o1
inactive: [1] 108% | [2] 99.9% | [3] 105% | [4] 118% | [5] 109% | [6] 94.3% | [7] 95% | [8] 112% | [9] 102% | [10] 113% | [11] 118% | [12] 106% | [13] 77.1% | [14] 105% | [15] 95.6% | [16] 90% | [17] 81.8% | [18] 104% | [19] 92.7%

CCN(CC)CCN1C(=O)c2c(c(C)c3c(oc4cc(OC)ccc43)c2C)C1=O
active: [18] -10.9%
inactive: [1] 101% | [2] 96.8% | [3] 77.2% | [4] 87.6% | [5] 55.5% | [6] 92% | [7] 95.8% | [8] 102% | [9] 83.1% | [10] 76.1% | [20] 101% | [11] 93.5% | [14] 100% | [15] 51% | [16] 78.2% | [17] 108%
